According to publication PMC12136788:
Over roughly 5,800 sequences, “enrichment r” has its median near 0.68; the highest 2% begin near 11. Only a sample is shown.

T1: UNK ZnF1-6 (called full-length) (human, UniProt Q9C0B0 30-357)
T1 sequence: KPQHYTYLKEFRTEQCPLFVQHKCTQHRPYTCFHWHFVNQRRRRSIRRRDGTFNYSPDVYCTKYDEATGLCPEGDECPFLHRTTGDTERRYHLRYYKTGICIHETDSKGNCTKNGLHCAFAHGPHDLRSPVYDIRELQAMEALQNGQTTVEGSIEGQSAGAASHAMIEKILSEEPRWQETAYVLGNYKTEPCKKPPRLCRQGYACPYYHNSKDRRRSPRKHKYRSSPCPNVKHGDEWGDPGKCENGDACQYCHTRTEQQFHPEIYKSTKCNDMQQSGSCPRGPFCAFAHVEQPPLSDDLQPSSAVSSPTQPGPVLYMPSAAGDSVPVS

B1: chr8:79641408:79641533:+|CDS|ENSG00000104435|unk|total|mutant (ssRNA)
RNA: GGGAGUUCUACAGUCCGACGAUCCCAGGCUUUUGAGCUGAUCUUGAAGCCACCAUCUCCUAUCUCAGAAGCCCCACGAACUUCCGCUUCUCCAAAGAAGAAAGACCUGUCCCUGGAGGAGAUCCAGAAGAAACUGGAGGCUGCCAACAGAGGAUUGAGCAUCA
B2: ENSG00000107863:be:win_6101|3pUTR|ENSG00000107863|bound_else_gene|NA|bound_elsewhere_windowed (ssRNA)
RNA: GGGAGUUCUACAGUCCGACGAUCGCAAGGUAUUUGUUGCAACUUACUACAUAGCAUAUACCCAAAAUCACUGAAGAAAAUCGCUGGCAUCAGUGUGCAGCAAAUUUGUUCUUUUGGUUUCAUCACUAACAAAAGUGCCUCAUCCAACAGAGGAUUGAGCAUCA
B3: chr14:102081487:102081564:-|3pUTR|ENSG00000080824|msi1_unk|FALSE|overlapping (ssRNA)
RNA: GGGAGUUCUACAGUCCGACGAUCGAAGAUAAGAUUUCUGUCUACUAAGUGAUGCUGUGAUACCUUAGGCACUAAAGCAGAGCUAGUAAUGCUUUUUGAGUUUCAUGUUGGUUUAUUUUCACAGAUUGGGGUAACGUGCACUGUCAACAGAGGAUUGAGCAUCA
B4: chr14:54957033:54957204:-|CDS|ENSG00000198554|control|control|control (ssRNA)
RNA: GGGAGUUCUACAGUCCGACGAUCGCACGUUCAACUAAUAUUUUAGACAAUAUGGGCAAAUCAUCCAAGAAAUCCACUGCACUUAGUCGAACUACAAAUAAUGAAAAGUCUCCCAUUAUAAAGCCUCUGAUUCCAAAGCCGAAGCAACAGAGGAUUGAGCAUCA
B5: chrX:55006554:55006655:+|CDS|ENSG00000169188|unk|FALSE|unique (ssRNA)
RNA: GGGAGUUCUACAGUCCGACGAUCAGGGCGCAAGUGGAUGGACAGCUUGCUCAGUAACUUGGGGUGCCAGUCUGCCUCUCAUGUAGGGCCCUUCAUCGAUAGCUACCGCUGCUUCCAACCAAAGCAGGAGGGGGCCUUCACCUGCAACAGAGGAUUGAGCAUCA
B6: chrX:112630647:112631419:-|three_prime_utr|ENSG00000182508|control|control|control (ssRNA)
RNA: GGGAGUUCUACAGUCCGACGAUCAGAAGAUUGGAGAGGGUGGGAAAGGGGAGGAGGGAGCCCUGAAAAGAGGUACUAAGGAUUAGGCCAUUUGUCAUCUGACUGUCAUUAGCAUAGCCUAGUGUUUGCAUGCUUUUUAAACUACAACAGAGGAUUGAGCAUCA
B7: chr1:173887777:173887878:+|3pUTR|ENSG00000185278|unk|FALSE|unique (ssRNA)
RNA: GGGAGUUCUACAGUCCGACGAUCAAAGAGAUUUGGCAGAGGGACAGGUUGUACCUGCACUGGUGAACCAUCUGUGAGAAUGUUAGUCAUGUGCUCCUUUCCUGAGAUUGCUUUGUGGUAUGUGAAAAGGUGGGUAGAAAAGAACAACAGAGGAUUGAGCAUCA
B8: chr1:93180074:93180188:-|CDS|ENSG00000117500|unk|FALSE|bound_elsewhere (ssRNA)
RNA: GGGAGUUCUACAGUCCGACGAUCCUGGCCGCUCUGCCUCCGGUGCUGCUGCCUGGGGCGGCCGGCUUCACACCUUCCCUCGAUAGCGACUUCACCUUUACCCUUCCCGCCGGCCAGAAGGAGUGCUUCUACCAGCCCAUGCCCCAACAGAGGAUUGAGCAUCA
B9: chr12:76028832:76028933:-|3pUTR|ENSG00000139289|msi1|total|mutant (ssRNA)
RNA: GGGAGUUCUACAGUCCGACGAUCAAAGGAAAAGACUGGAUAAACACAGGAUUUUCAGUAAGAAAACAACCCCAGUCUUGUCUCCGAAGCCACUUGUUGAGGAGUCUGUUGGGGGAAAAAAGAGGAUAUGCUUUUAAAGGCCGACAACAGAGGAUUGAGCAUCA
B10: chr3:27418507:27418620:-|CDS|ENSG00000033867|unk|FALSE|bound_elsewhere (ssRNA)
RNA: GGGAGUUCUACAGUCCGACGAUCUGAUGUAGCUUAUAAAGCAAAAGACAGAAAUGACCUCUUAUCUGGAAUUGAUGAAUUUUUAGAUCAAGUAACUGUCCUACCUCCAGGAGAGUGGGAUCCUUCUAUACGCAUAGAACCACCCAACAGAGGAUUGAGCAUCA
B11: chr11:35619468:35619569:+|CDS|ENSG00000179431|unk|FALSE|unique (ssRNA)
RNA: GGGAGUUCUACAGUCCGACGAUCCCCCCUCCGGGAUGCCGGGGGUGAGCUGGCCAACCUCAGCCAGGCGGAGCUGGUGGACCUAGUACAAUGGACCGACUUAAUCCUUUUCGACUACCUGACGGCCAACUUCGACCGGCUCGUCAACAGAGGAUUGAGCAUCA
B12: chr5:91369659:91369760:-|3pUTR|ENSG00000113369|msi1|total|mutant (ssRNA)
RNA: GGGAGUUCUACAGUCCGACGAUCUCAGCAUUUUCCAAGGUACCAAGUGUACUUAUUUUGUUGUUGUUGUUGUUGUUGUAUUUCCGAAGGAAUUCAGCUCUGAUGUUUUUAAAGAAAACCAGCAUCUCUGAUGUUGCAACAUACCAACAGAGGAUUGAGCAUCA
B13: chr9:35056615:35056731:-|3pUTR|ENSG00000165280|msi1|FALSE|unique (ssRNA)
RNA: GGGAGUUCUACAGUCCGACGAUCCCCUAUCCAACCUGGGUAGGUGGGUAGGGGCCACAGUUGCUGGAUGUUUAUAUAGAGAGUAGGUUGAUUUAUUUUACAUGCUUUUGAGUUAAUGUUGGAAAACUAAUCACAAGCAGUUUCCAACAGAGGAUUGAGCAUCA
B14: chr6:149379354:149379455:+|CDS|ENSG00000055208|msi1|FALSE|bound_elsewhere (ssRNA)
RNA: GGGAGUUCUACAGUCCGACGAUCAGGGGUGGUGUCCCCUACCUUUGAACUUACAAAUCUUCUUAAUCAUCCUGAUCAUUAUGUAGAAACCGAGAAUAUUCAGCACCUCACGGACCCUACAUUAGCACAUGUGGAUAGAAUAAGCAACAGAGGAUUGAGCAUCA
B15: chr17:81921741:81921842:-|3pUTR|ENSG00000197063|msi1|total|mutant (ssRNA)
RNA: GGGAGUUCUACAGUCCGACGAUCAAUUAUAUGUUUAAAAGUUAAAGAAAAAAGAGCUGCAGAGUAUUUAUAAAACUGUCUUUCCGAAAAAAAACAAGCAAGAAGACCAUUUGACCAUAUGAAUGGAAAAGGGAAGAAAGUAUACAACAGAGGAUUGAGCAUCA
B16: chr1:110947961:110948399:-|CDS|ENSG00000121931|control|control|control (ssRNA)
RNA: GGGAGUUCUACAGUCCGACGAUCAAGUCAUUUCUUCAAUAAAAAUUAUACCGAAGAUAUUUUCCCAGUGACACCACCGGAGUUAGAAGAAACCAUUCGAGAUGAAAAAAUAAGAAGACUUAAGCAGGUGCUGAGAGAGAAAGACAACAGAGGAUUGAGCAUCA
B17: chrX:153456492:153456651:-|CDS|ENSG00000213397|control|control|control (ssRNA)
RNA: GGGAGUUCUACAGUCCGACGAUCAUGGAGCACUUCGAGGACACCAGGGAGAAGAACGAGGCCUUGCUGGGGGAGCUCUUCUCUAGCCCCCACCUGCAGAUGCUCCUGAAUCCAGAGUGCGACCCGUGGCCCCUGGACAUGCAGCAACAGAGGAUUGAGCAUCA
B18: ENSG00000130720:stop:overlap|stop_codon|ENSG00000130720|stop_codon|NA|stop_codon (ssRNA)
RNA: GGGAGUUCUACAGUCCGACGAUCGCUGGCAGUACUCACUCAAGUUCUCUGAGAUGAAGAUCCGGCCGGUCCGGGAGGACCGCUAGACUGGUGCACCUUGUCCUUGGCCCUGCUGGUCCCUGUCGCCCCAUCCCCGACCCCACCCAACAGAGGAUUGAGCAUCA
B19: chr3:89481969:89482070:+|3pUTR|ENSG00000044524|msi1|total|mutant (ssRNA)
RNA: GGGAGUUCUACAGUCCGACGAUCAUAUGUGUUUACUUUAAACUUGUCUUUUCAAAAUAUUACUCAGUUUAUGUUGUACAAUGCCGAUGGCCUCUUACUAAUGUAAAAUGAUUUGCCGUGGAAACAUUUAUAUUUUUAUAAUAACAACAGAGGAUUGAGCAUCA
B20: chr4:123402332:123402450:+|CDS|ENSG00000164056|unk|total|mutant (ssRNA)
RNA: GGGAGUUCUACAGUCCGACGAUCGACGAAGGGGAUUCCUAUUCAGAUAAUCCUUGCUCCUGUUCACAAUCACACUGCUGCUCCCGAUACCUGUGUAUGGGAGCCAUGUCUUUAUUUUUACCUUGCUUACUCUGUUAUCCUCCUCAACAGAGGAUUGAGCAUCA
B21: chr1:198253062:198253183:+|CDS|ENSG00000151414|unk|total|mutant (ssRNA)
RNA: GGGAGUUCUACAGUCCGACGAUCAUGGGCUAUAAUACAUCCGCCAACUUUCGAACCGAAAAGAAAAUUGGUCGCGGACAAUUCCGUGAAGUUUACCGAGCAGCCUGUCUCUUGGAUGGAGUACCAGCCGCUUUAAAAAAAGUGCAACAGAGGAUUGAGCAUCA
B22: chr6:144852070:144852171:+|3pUTR|ENSG00000152818|unk|FALSE|unique (ssRNA)
RNA: GGGAGUUCUACAGUCCGACGAUCAAGUCCUUAAUAGUUCUUGAAACUCCUAGUUGUUUUCUUGUUGAAAGCAGACACACAUUUAGUGCACGGCUUAUUUUACCUUUCGGGUGAAAGAUCAGAUGUUUUUAUACCCUUCACUUGCAACAGAGGAUUGAGCAUCA

Each binder was assayed against T1, UNK ZnF1-6 (called full-length) (assay: nsRBNS (natural sequence RNA bind-n-seq); RBNS binding buffer (assumed for nsRBNS): 25 mM Tris pH 7.5, 150 mM KCl, 3 mM MgCl2, 0.01% Triton X-100, 500 ug/ml BSA, 20 U/ml SUPERase-In, 4 C; UNK is unkempt and MSI1 is Musashi-1; names of the RNAs are library labels; protein concentration not given here; high values mean tight binding).

Binder	binding signal [enrichment R]
B1	0.67
B2	0.567
B3	0.375
B4	1.02
B5	0.87
B6	1.14
B7	0.823
B8	1.1
B9	0.52
B10	0.413
B11	0.618
B12	0.292
B13	0.815
B14	0.615
B15	0.865
B16	0.797
B17	0.759
B18	1.34
B19	0.702
B20	0.585
B21	0.411
B22	0.969
